# Inconclusive results are not listed. The source made the active and inactive calls. The call rests on the fitted dose curve.
# Molecular target: Estrogen receptor (Homo sapiens) (UniProt P03372)
# Experiment: qHTS assay to identify small molecule agonists of the estrogen receptor alpha (ER-alpha) signaling pathway in the presence of an antagonist (AID 1259383); further: nearly all actives have a fitted effect of over 15% in size; further: potency means the concentration at half of the fitted maximal effect; on activation: top concentration of the series differs between compounds
# Details: VM7Luc4E2 cells, ERE-luciferase, +ICI-182,780, 22 h; series mostly up to 92.4 µM; activation: at the top concentration
# Summary of the method: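 Luminescent ERE-luciferase reporter, VM7Luc4E2 cells (endogenous ER-alpha); 10.0nM ICI-182,780 final; 15-point compound titration; 22hr at 37C; ONE-Glo, 30min RT.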
# On the % scale 0 is the no-effect control and ±100 the full control effect.
# Sequence of Estrogen receptor (Homo sapiens) (P03372 whole entry, looked up): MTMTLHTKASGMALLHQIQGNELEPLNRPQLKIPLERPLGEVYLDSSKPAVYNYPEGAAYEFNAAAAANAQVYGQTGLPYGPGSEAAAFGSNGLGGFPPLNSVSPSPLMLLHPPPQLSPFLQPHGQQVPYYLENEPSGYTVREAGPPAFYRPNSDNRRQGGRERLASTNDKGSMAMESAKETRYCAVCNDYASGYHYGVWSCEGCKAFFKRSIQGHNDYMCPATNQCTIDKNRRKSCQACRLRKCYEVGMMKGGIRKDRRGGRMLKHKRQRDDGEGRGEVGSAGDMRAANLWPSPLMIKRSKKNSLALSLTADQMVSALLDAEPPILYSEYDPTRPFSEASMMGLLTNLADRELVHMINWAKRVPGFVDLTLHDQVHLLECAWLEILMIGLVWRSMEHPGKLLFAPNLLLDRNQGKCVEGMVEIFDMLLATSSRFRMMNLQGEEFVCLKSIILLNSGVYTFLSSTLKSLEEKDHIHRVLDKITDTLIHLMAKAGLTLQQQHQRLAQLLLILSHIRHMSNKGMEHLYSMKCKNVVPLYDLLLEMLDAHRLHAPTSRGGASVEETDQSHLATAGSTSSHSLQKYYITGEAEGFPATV
Compound,activation,Potency
CC(CCc1ccccc1)NCC(O)c1ccc(O)c(C(N)=O)c1 (stereo unspecified),-1.11% (inactive),–
CCc1cccc(CC)c1NC(=O)CN(CC(=O)O)CC(=O)O,-0.191% [at 42.5 µM] (inactive),–
CC(C)(C)CC(C)(C)c1ccc(Nc2ccc(C(C)(C)CC(C)(C)C)cc2)cc1,1.18% [at 8.39 µM] (inactive),–
O=C(O)c1ccc2cc(C(=O)O)ccc2c1,0.134% (inactive),–
C#C[C@]1(O)CC[C@H]2[C@@H]3[C@H](C)CC4=C(CCC(=O)C4)[C@H]3CC[C@@]21C,–,84.1 nM (active)
CCCC1CCC(=O)CC1,0.356% (inactive),–
c1ccc(SSc2ccccc2)cc1,0.064% (inactive),–
O=C1c2ccccc2C(=O)N1SC1CCCCC1,–,inactive
O=S(=O)(O)c1ccc(N=Nc2c(O)ccc3ccccc23)cc1,-4.8% (inactive),–
O=C1CCCCCCCCCCCCCCCO1,-1.27% (inactive),–
CCc1ccc(Br)cc1,-0.643% (inactive),–
CCn1c2ccccc2c2cc([N+](=O)[O-])ccc21,-1.38% (inactive),–
Cc1cc(-c2ccc(N=Nc3cc(S(=O)(=O)O)c4ccccc4c3N)c(C)c2)ccc1N=Nc1cc(S(=O)(=O)O)c2ccccc2c1N,-16% (inactive),–
NC(=O)c1cccc([N+](=O)[O-])c1,-2.57% (inactive),–
CCCCC(CC)CN1CN(CC(CC)CCCC)CC(C)(N)C1 (stereo unspecified),1.63% [at 42.5 µM] (inactive),–
CCCCCC/C=C\CCCCCCCC(=O)O,-0.198% (inactive),–
CCC(=O)OC(=O)CC,0.0651% (inactive),–
COC(C)=O,-1.1% (inactive),–
OC12N=C(c3ccccc3)SC1Cc1cc(Cl)ccc12 (stereo unspecified),–,1930 nM (active)
CCCCOC(=O)CO,-0.261% (inactive),–

# System: not listed separately
# Experiment: qHTS assay to identify small molecule agonists or antagonists of the thyroid stimulating hormone receptor (TSHR) signaling pathway - wild type cell line counter screen (AID 1259384)
# Details: HEK293 wild type, cAMP HTRF counter-screen, active compounds read high; series mostly up to 92.4 µM; cAMP activity change: at the top concentration
# Summary of the method: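 Wild-type Hek293 cells, 800/well, 18 h at 37C, then compound with Ro20-1724 for 30 min RT. cAMP by HTRF (cAMP-d2/anti-cAMP cryptate), 1 h RT, fluorescence read. 15 concentrations, triplicates.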
Compound,cAMP activity change,outcome
CN1CCC[C@@H]1CCO[C@](C)(c1ccccc1)c1ccc(Cl)cc1,-4.52% [at 42.5 µM] (inactive),–
COCCOc1cc2cc(C(=O)NC3CCN(C(C)C)CC3)n(CC(=O)Nc3ccc(Cl)cn3)c2cn1,-4.44% (inactive),–
CC(C)(C)CC(C)(C)c1ccc(Nc2ccc(C(C)(C)CC(C)(C)C)cc2)cc1,6.94% [at 8.39 µM] (inactive),–
O=C1c2ccccc2C(=O)N1SC1CCCCC1,–,inactive
Cc1nc(-c2ccc(Cl)cc2)oc1COC(C)(C)C(=O)O,-2.44% [at 42.5 µM] (inactive),–
O=S(=O)(O)c1ccc(N=Nc2c(O)ccc3ccccc23)cc1,-3.83% (inactive),–
Cc1cccc2cccnc12,-1.29% (inactive),–
COc1cccc(OC)c1C(=O)O,-0.232% (inactive),–
CCCC(=O)OCCc1ccccc1,2.12% (inactive),–
C=CCn1c(=O)n(CC=C)c(=O)n(CC=C)c1=O,-2.26% (inactive),–
Cc1cc(-c2ccc(N=Nc3cc(S(=O)(=O)O)c4ccccc4c3N)c(C)c2)ccc1N=Nc1cc(S(=O)(=O)O)c2ccccc2c1N,10.4% (inactive),–
NC(=O)c1cccc([N+](=O)[O-])c1,-2.27% (inactive),–
CCCCC(CC)CN1CN(CC(CC)CCCC)CC(C)(N)C1 (stereo unspecified),-5.17% [at 42.5 µM] (inactive),–
OCC(F)(F)F,-1.87% (inactive),–
CCC(=O)OC(=O)CC,-1.42% (inactive),–
Oc1ccccc1O,–,inactive

# Molecular target: Thyrotropin receptor (Homo sapiens) (UniProt P16473)
# Experiment: qHTS assay to identify small molecule antagonists of the thyroid stimulating hormone receptor (TSHR) signaling pathway (AID 1259385); further: nearly all actives have a fitted effect of over 20% in size
# Details: TSHR-HEK293 cAMP HTRF, TSH-stimulated antagonist mode; series mostly up to 92.4 µM; activity change, negative = inhibition: at the top concentration
# Summary of the method: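 TSHR-HEK293 cells (800/well) plated 18 h, then compounds with Ro20-1724 and TSH at 1.5 ng/mL final, 30 min at room temperature. cAMP quantified by HTRF (cAMP-d2/anti-cAMP-cryptate, 1 h); 15 concentrations in triplicate.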
# Sequence of Thyrotropin receptor (Homo sapiens) (P16473 whole entry, looked up): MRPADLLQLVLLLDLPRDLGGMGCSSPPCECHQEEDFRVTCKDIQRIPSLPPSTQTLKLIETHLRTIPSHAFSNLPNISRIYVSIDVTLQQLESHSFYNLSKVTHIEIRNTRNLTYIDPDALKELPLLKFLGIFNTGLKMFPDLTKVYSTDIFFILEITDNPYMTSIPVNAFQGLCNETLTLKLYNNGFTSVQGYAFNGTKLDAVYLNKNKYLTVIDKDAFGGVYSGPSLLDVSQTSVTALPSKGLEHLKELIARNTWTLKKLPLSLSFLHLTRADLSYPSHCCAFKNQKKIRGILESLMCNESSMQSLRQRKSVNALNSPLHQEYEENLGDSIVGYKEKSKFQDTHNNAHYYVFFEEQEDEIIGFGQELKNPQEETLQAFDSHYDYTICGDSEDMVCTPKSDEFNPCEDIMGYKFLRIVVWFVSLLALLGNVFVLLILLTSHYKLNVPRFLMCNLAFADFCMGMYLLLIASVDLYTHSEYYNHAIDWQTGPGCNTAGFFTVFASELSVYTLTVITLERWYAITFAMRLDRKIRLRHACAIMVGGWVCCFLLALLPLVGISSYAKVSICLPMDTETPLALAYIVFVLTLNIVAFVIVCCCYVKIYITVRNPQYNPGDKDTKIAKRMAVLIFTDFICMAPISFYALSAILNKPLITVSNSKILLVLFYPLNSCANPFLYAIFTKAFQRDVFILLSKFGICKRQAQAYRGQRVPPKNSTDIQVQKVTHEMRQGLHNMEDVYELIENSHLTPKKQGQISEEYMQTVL
Compound,"activity change, negative = inhibition",Potency
COCCOc1cc2cc(C(=O)NC3CCN(C(C)C)CC3)n(CC(=O)Nc3ccc(Cl)cn3)c2cn1,-2.09% (inactive),–
CCC(CC)C(C)CCOC(C)=O (stereo unspecified),-0.233% (inactive),–
CCc1cccc(CC)c1NC(=O)CN(CC(=O)O)CC(=O)O,-0.959% [at 42.5 µM] (inactive),–
CC(C)(C)CC(C)(C)c1ccc(Nc2ccc(C(C)(C)CC(C)(C)C)cc2)cc1,1.31% [at 8.39 µM] (inactive),–
Sc1nc2ccccc2s1,-1.2% (inactive),–
O=C1c2ccccc2C(=O)N1SC1CCCCC1,–,inactive
Cc1nc(-c2ccc(Cl)cc2)oc1COC(C)(C)C(=O)O,-1.2% [at 42.5 µM] (inactive),–
O=C1CCCCCCCCCCCCCCCO1,-7.19% (inactive),–
CC/C=C\CCCCCO,-4.04% (inactive),–
Cc1cccc2cccnc12,-1.23% (inactive),–

# Source: PubChem BioAssay (Tox21)
